Measured values from PubChem BioAssay (NCATS).
Inconclusive results are not listed. A number with no mark means an inactive call. Activity calls are given as the source filed them. The call rests on the fitted dose curve; in most records, active means well fitted inhibition curve with a large enough effect; inconclusive means small, poorly fitted or top-dose-only effect; inactive means flat fitted curve, though single readings scatter.

Experiment: qHTS for differential inhibitors of proliferation of Plasmodium falciparum line Dd2 (AID 1882); further: nearly all actives have a fitted effect of over 65% in size
Details: Potency: Plasmodium falciparum Dd2 proliferation inhibition; series mostly up to 28.7 µM; activity change, negative = inhibition: at the top concentration
Description: NIH Molecular Libraries Probe Production Network [MLPCN]
NIH National Institute of Allergy and Infectious Diseases [NIAID]
NIH Chemical Genomics Center [NCGC]
Assay Provider: Xinzhuan Su, NIAID
Plasmodium falciparum is a virulent malarial parasite that kills 1-2 million people worldwide each year. Transmitted by mosquitoes, the sporozoite form of the parasite enters the blood stream to infect hepatocytes, where they become merozoites that infect red blood cells (erythrocytes). Within erythrocytes, merozoites begin a […] cycle of growth and division, after which the parasite is released to infect new red blood cells. Gametocytes, which form within erythrocytes as well, circulate in the bloodstream and are ingested by the mosquito, thereby completing the life cycle. To profile malarial isolates for differential chemical responses and to identify inhibitors of malarial growth, an assay that measures P. falciparum growth and replication within erythrocytes was employed. This assay uses a DNA binding fluorescent dye (SYBR Green) to detect parasite DNA following cell lysis. Because mature erythrocytes lack DNA, only Plasmodium-derived DNA is detected. The P. falciparum line Dd2, derived from a malarial isolate from […], was used.
NCGC Assay Protocol Summary:
The SYBR Green viability assay was adapted from a method described previously (Plouffe et al., 2008). For screening 3 ul culture medium was dispensed into 1536 well black clear bottom plates (Aurora Biotechnologies) using a Multidrop Combi (Thermo Fisher Scientific Inc.), 23 nL compounds in DMSO were added by a pin tool (Kalypsys), and 5 ul of erythrocytes infected with P. falciparum line Dd2 (0.3% parasitemia, 2.5% hematocrit final concentration) were added. The plates were incubated at 37 C in a humidified incubator in 5% CO2 for 72 h, and 2 ul lysis buffer (20 mM Tris HCl, 10 mM EDTA, […]% saponin, 1.6% triton X, 10X SYBR Green I supplied as 10,000X […] by Invitrogen) was added to each well. The plates were mixed for 25 sec with gentle shaking and incubated overnight at room temperature in the dark. The following morning, fluorescence intensity at 485(14) nm excitation and 535(25) nm emission wavelengths was measured on an EnVision (Perkin Elmer) plate reader. Plate reads were normalized relative to the control inhibitor (0.29 uM artemisinin) and vehicle (DMSO) wells present on each plate and then corrected by an algorithm using vehicle-only control plates at the beginning and end of the compound plate stack.
Plouffe D, Brinker A, McNamara C, Henson K, Kato N, Kuhen K, Nagle A, Adrian F, Matzen JT, Anderson P, Nam TG, Gray NS, Chatterjee A, Janes J, Yan SF, Trager R, Caldwell JS, Schultz PG, Zhou Y, Winzeler EA. […] Proc Natl Acad Sci U S A. 2008, 105(26), pp 9059-64.
Potency means the concentration at half of the fitted maximal effect.

| Structure (SMILES) | activity change, negative = inhibition [%] | Potency |
| --- | --- | --- |
| CC(=O)OCC1=C(C(=O)[O-])N2C(=O)[C@@H](NC(=O)CCC[C@@H](N)C(=O)[O-])[C@H]2SC1.[Zn+2] | 1.28 |  |
| N[C@@H](Cn1cc(I)c(=O)[nH]c1=O)C(=O)O | -0.459 |  |
| CN1C2CCC1CC(OC(=O)C(CO)c1ccccc1)C2 (stereo not given) | -16.7 |  |
| COc1cc(CCN)ccc1O | 6.24 |  |
| OC1(c2ccc(Cl)cc2)CCN(Cc2c[nH]c3ccccc23)CC1 |  | 11.2 µM (active) |
| CN1[C@@H](CC(=O)c2ccccc2)CCC[C@H]1C[C@H](O)c1ccccc1 |  | 8.91 µM (active) |
| CCCCCCCCCC[Si](C)(C)CCC(=O)NC(Cc1ccc(C)cc1)c1ccccc1 (stereo not given) |  | 5.01 µM (active) |
| N#CC(C#N)=Cc1ccc([N+](=O)[O-])c(O)c1 | -8.98 |  |
| CP(=O)(O)CCCN | -22 |  |
| COc1ccc2[nH]cc(CCN(C)C)c2c1 | -18.5 |  |
| COC(=O)c1cc2c(cn1)[nH]c1ccccc12 | -26.2 |  |
| COc1ccc(CCN)cc1O | 0.268 |  |
| O=[N+]([O-])c1ccc(O[C@@H]2O[C@H](CO)[C@@H](O)[C@H](O)[C@H]2F)c([N+](=O)[O-])c1 | -11.2 |  |
| C[N+]1(C)CCc2cc3c(cc2C1C1OC(=O)c2c1ccc1c2OCO1)OCO3 (stereo not given) | -5.88 |  |
| C[C@@H]1O[C@@H](O[C@H]2C[C@@H](O)[C@]3(CO)[C@@H]4C(CC[C@]3(O)C2)[C@@]2(O)CC[C@H](C3=CC(=O)OC3)[C@@]2(C)C[C@H]4O)[C@H](O)[C@H](O)[C@H]1O (stereo not given in full) | 0.174 |  |
| N[C@H](CCCCCP(=O)(O)O)C(=O)O | 0.163 |  |
| N#C/C(=C\c1ccc(O)c(O)c1)C(=O)NCCCNC(=O)/C(C#N)=C/c1ccc(O)c(O)c1 |  | 3.16 µM (active) |
| CN1CCc2cc(O)cc3c2C1Cc1ccc(O)c(O)c1-3 (stereo not given) |  | 8.91 µM (active) |
| CN1CCN(c2ccc3ccccc3n2)CC1 | -7.96 |  |
| COc1ccc(-n2nc(C(F)(F)F)cc2-c2ccc(Cl)cc2)cc1 | -29.2 |  |
